Assay outcomes as filed in PubChem.
A selection: hits, their analogues and other compounds. The true share with any hit is near 12%.
JMJD2A Tudor: inhibitors of human JMJD2A Tudor domain. O75164. AlphaScreen JMJD2A-Tudor / H3K4me3 peptide binding. Potency, µM (top dose mostly 114 µM), actives largely listed as inhibitors. 390,000 compounds, 4.4% hits; further: nearly all actives have a fitted effect of over 50% in size
Sfp inh: blocks B. subtilis Sfp PPTase activity | Biochemical Sfp PPTase activity, qHTS | Potency, µM, hits mostly inhibitors | Q9F4F7 | 310,000 compounds, 3.5% hits;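 further: the enzyme is Sfp with the accession as filed and its product quenches rhodamine fluorescence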
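With Hepes-Na pH 7.6 buffer containing 10 mM MgCl2, Sfp (15 nM) modified BHQ-2-YbbR (12.5 uM) using rhodamine-CoA (5 uM). Two reads 30 minutes apart at 525/598 nm yielded each well's rate.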
HP1b chromo inh: inhibitors of HP1-beta chromodomain binding to methylated histone tails | AlphaScreen HP1-beta / biotin-H3K9me3 peptide binding | Potency, µM (doses to about 114 µM), usual class: inhibitors | 390,000 compounds, 0.56% hits | AID 540317; further: nearly all actives have a fitted effect of over 70% in size
Target sequence (P83916 whole entry, looked up): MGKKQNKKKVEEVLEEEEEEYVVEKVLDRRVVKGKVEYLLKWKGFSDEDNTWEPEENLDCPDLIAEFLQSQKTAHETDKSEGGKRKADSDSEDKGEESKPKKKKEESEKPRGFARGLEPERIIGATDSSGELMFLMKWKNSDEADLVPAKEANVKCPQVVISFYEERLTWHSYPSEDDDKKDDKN
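AlphaScreen: HP1-beta (50 nM) preformed 30 min with biotin-H3(1-18)K9me3 peptide (50 nM) in PBS pH 7.4, 0.01% Tween-20. Compound added for 30 min at RT, then streptavidin donor/nickel chelate acceptor beads (10 ug/mL) for 30 min.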
L3MBTL1 block: inhibitors of human L3MBTL1. Q9Y468. AlphaScreen L3MBTL1–H3K9me1 peptide binding. Potency, µM (top dose mostly 57.1 µM), usual class: inhibitors. 230,000 compounds, 0.66% hits. AID 485360; further: nearly all actives have a fitted effect of over 60% in size
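L3MBTL1 (50 nM) pre-complexed 30 min with biotinylated H3(1-15)K9me1 peptide (75 nM), then compounds added for 30 min at room temperature; AlphaScreen streptavidin donor/nickel chelate acceptor beads (10 ug/mL final) read after 30 min dark incubation.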
G9a block: G9a (human) methyltransferase inhibition; Q96KQ7; G9a H3K9 monomethylation, AlphaScreen, 2 h; Potency, µM (highest dose often 102 µM), most hits filed as inhibitors; 350,000 compounds, 8.8% hits; AID 504332; further: nearly all actives have a fitted effect of over 75% in size
Target sequence (Q96KQ7 913-1193 limits assumed): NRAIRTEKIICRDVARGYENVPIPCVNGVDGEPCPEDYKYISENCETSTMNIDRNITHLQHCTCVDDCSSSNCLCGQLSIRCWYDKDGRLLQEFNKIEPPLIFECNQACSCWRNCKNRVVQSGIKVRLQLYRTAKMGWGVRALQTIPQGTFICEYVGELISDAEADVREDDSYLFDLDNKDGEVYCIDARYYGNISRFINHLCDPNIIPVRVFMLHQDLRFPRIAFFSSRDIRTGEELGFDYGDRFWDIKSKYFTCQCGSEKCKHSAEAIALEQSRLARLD
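Compounds were preincubated with 20 nM G9a for 15 min, after which biotinylated H3K9 peptide (500 nM) and SAM (20 uM) started a 2 h room-temperature reaction. Monomethylated product was quantified by antibody-based AlphaScreen chemiluminescence.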
BAZ2B inh: BAZ2B (human) inhibition; 360,000 compounds, 4.4% hits; AlphaScreen BAZ2B-H3K14Ac peptide displacement; AID 504333; Potency, µM (highest dose often 114 µM), actives largely listed as inhibitors; further: nearly all actives have a fitted effect of over 60% in size
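Complex of BAZ2B and biotin-H3K14Ac (50 nM apiece) forms over 30 min at RT, then faces library compounds up to 110 uM for another 30 min; AlphaScreen beads added, 20 min dark incubation, luminescence read.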
A number is an active result; – = inactive; ? = inconclusive; · = no result given; ! = not confirmed by another sample; [ ] = remark or other dose. The call rests on the fitted dose curve; in most records, active means well fitted curve in the direction sought with a large enough effect; inconclusive means small, poorly fitted or top-dose-only effect, or another doubt; inactive means no such curve, though single readings can be large; an effect the other way counts as inactive or inconclusive.

SMILES | JMJD2A Tudor | Sfp inh | HP1b chromo inh | L3MBTL1 block | G9a block | BAZ2B inh
COc1ccc(-c2cc(C(=O)NCCc3ccc(OC)c(OC)c3)c3c(-c4ccc(F)cc4)[nH]nc3n2)cc1 | – | · | – | · | – | –
O=C(CNC(=O)C1CC1)Nc1ccc(F)c(F)c1F | – | · | – | – | · | ·
COc1cccc(C(=O)NCCS(=O)(=O)N2CCC(C)CC2)c1 | – | · | – | – | 35µM | –
CCN1CCc2nc(SCC(=O)Nc3ccc(OC)cc3)c(C#N)cc2C1 | – | – | – | – | ? | –
Cc1c(Cl)cccc1NC(=O)CC(Cc1ccccc1)C(=O)O (stereo not given) | – | – | – | · | – | –
C=Cn1cc[n+](CC(=O)c2ccc(Cl)c(Cl)c2)c1 | – | – | – | – | ? | –
CC(C)(C)OC(=O)N/N=C/c1cccn1-c1ccc([N+](=O)[O-])cc1 | ? | – | ? | – | 8.9µM | ?
CCn1c(=O)n(CC)c2cc(N3CCCC3)c(NC(=O)c3cc(Cl)ccc3OC)cc21 | 50µM | ? | ? | · | 40µM | 25µM
Cc1cccc(OCc2n[nH]c(=S)n2Cc2ccccc2)c1 | ? | – | – | – | 18µM | –
O=C(CSc1ncccc1-c1nc2ccccc2[nH]1)NC1CC1 | – | – | – | – | – | –
Cc1ccc(C)c(SC2=NS(=O)(=O)c3ccccc32)c1 | – | · | · | · | · | ·
O=C1C=C(c2ccc(F)cc2OCc2ccccc2)C[C@@H](c2ccc(F)cc2)C1 | – | · | – | – | –[0.501 µM] | –
Cn1c(=S)[nH]c(=O)c2ncc(=O)[nH]c21 | 28µM | 71µM | – | – | ? | –
CCOc1ccc(C(=O)Nc2ccc(C(=O)OCc3cc(=O)n4ccsc4n3)cc2)cc1 | – | · | – | · | – | –
O=C(Nc1ccccc1)/C(=C/c1cccnc1)NC(=O)c1ccccc1 | – | – | – | · | – | –
CC(=O)c1n[nH]nc1NC(=O)c1ccccc1 | 20µM | – | – | · | 50µM | 50µM
CCOC(=O)C(=O)NCc1ccc(/C=C2/N=C(C)C(C(=O)OCC)=C2O)o1 | – | 22.4µM | – | ? | · | –
CCCCCCCCCCCCCCCC(=O)NCCCC(=O)O | · | – | · | · | · | ·
CCNc1nc(NCC)n2c(SCC(=O)Nc3ccccc3F)nnc2n1 | – | · | – | – | –[0.501 µM] | –
Cc1ccc(S(=O)(=O)NCCC(=O)Oc2ccc3ccc(=O)oc3c2)cc1 | – | – | – | – | – | –
O=C(O)/C=C/C(=O)Nc1ccc(-n2ccc(C(F)(F)F)n2)cc1 | – | – | – | – | 45µM | –
CCN(c1ccccc1)S(=O)(=O)c1ccc2[nH]cc(C(=O)NCc3ccc(C)cc3)c(=O)c2c1 | 56µM | · | – | · | – | –
CCOc1ccc(NC(=S)N/N=C(\C)Cc2ccc(OC)cc2)cc1 | 7.1µM | – | – | – | ? | ?
Cc1ccc(C(=O)Nc2nnc(S(=O)(=O)N3CCCCCC3)s2)cc1 | 25µM! | – | ? | – | 7.9µM | 10µM!
O=C(CNCc1ccc(Cl)cc1)Nc1ccc(C(=O)N2CCCCCC2)cc1 | 3.5µM | – | ? | · | 7.9µM | 50µM
SMILES | JMJD2A Tudor | Sfp inh | HP1b chromo inh | L3MBTL1 block | G9a block | BAZ2B inh
S=C1SCN(Cc2cccnc2)CN1Cc1cccnc1 | – | 14µM | – | – | ? | –
CCOC(=O)N1CCN(C2=C(NS(=O)(=O)c3ccccc3)C(=O)c3ccccc3C2=O)CC1 | ? | – | ? | · | 35.5µM | 31.6µM
Cc1cc(C2=NNC(=NC3CC3)SC2)c(C)n1-c1ccccc1F | 28.2µM | 44.7µM | ? | – | ? | ?
O=C(c1ccc(-n2c(SCc3cccc(F)c3)nc3ccccc3c2=O)cc1)N1CCOCC1 | 40µM | – | – | – | – | –
CC(NC(=O)COC(=O)c1cc([N+](=O)[O-])ccc1N1CCOCC1)c1ccc(F)cc1 (stereo not given) | ? | · | – | – | ? | 50.1µM
O=C(CS(=O)(=O)c1cn(CC(=O)N2CCOCC2)c2ccccc12)Nc1ccccc1 | – | – | – | · | ? | ·
CCCCNc1nc(C)nc2c1nc(-c1ccccc1)n2CCCN(C)C | · | – | · | · | · | ·
O=C(NNc1c2ccccc2nc2ccccc12)c1ccc(Cl)cc1 | – | – | – | · | 35µM | ?
CCCCCC(O)(CCN1CCCCC1)c1ccc(OCC)cc1 (stereo not given) | 40µM | – | – | · | – | –
Cc1cc(C)nc(Sc2nc(Cl)nc(N(c3ccccc3)c3ccccc3)n2)n1 | 6.3µM | 25µM | – | · | ? | ?
O=C(Nc1nccs1)c1cnccn1 | ? | ? | – | – | 6.3µM | ?
O=C(Nc1ccc(F)cc1)c1ccc(-n2cncn2)c([N+](=O)[O-])c1 | – | – | – | – | ? | –
Cc1ccc2nc(N(Cc3cccnc3)C(=O)C3COc4ccccc4O3)sc2c1 (stereo not given) | – | · | – | · | – | –
Cc1ccc(/C=N/N2CCN(Cc3cccc4ccccc34)CC2)s1 | – | – | – | – | –[0.501 µM] | –
CCOC(=O)c1ccc(S(=O)(=O)N2CCN(c3nc(-c4ccccc4)nc4ccccc34)CC2)cc1 | – | · | – | · | · | ·
COc1cc(C(C(=O)NC2CCCCC2)N(C(=O)Cc2c[nH]c3ccccc23)c2ccccc2C)cc(OC)c1OC (stereo not given) | – | – | – | – | 40µM | ?
CCCCNc1nc(=S)[nH]c2cc(OC)c(OC)cc12 | ? | ? | – | · | –[12.7 µM] | ?
CC(=O)Nc1ccc(S(=O)(=O)NCCC(=O)OCc2ccc([N+](=O)[O-])cc2)cc1 | – | – | – | · | – | –
NCCn1oc(=O)[nH]c1=O | · | – | · | · | – | ·
CCn1c(CSCc2ccc(C)cc2)n[nH]c1=S | 31.6µM | – | – | – | · | ?
CCn1c(=O)c(C(=O)NCc2ccccc2)c(O)c2ccccc21 | – | – | – | – | · | –
Cn1ccc(C(=O)Nc2sc3c(c2C(N)=O)CCCCC3)n1 | – | 32µM | – | · | 22µM | –
Cc1nc2sc(C(c3ccco3)N3CCC(Cc4ccccc4)CC3)c(O)n2n1 (stereo not given) | ? | 35µM | – | – | ? | –
O=C(NCc1ccccc1Cl)c1ccc(CSCc2cccc(F)c2)o1 | – | · | – | · | – | –
Cc1ccc(C)c2[nH]c(=O)c(CN(CCN3CCCC3)C(=O)Nc3cccc(Cl)c3)cc12 | – | 14µM | – | – | 28µM | –
C/C(CCC(C)C)=N\NS(=O)(=O)c1ccc(C)c([N+](=O)[O-])c1 | – | – | – | – | 12.6µM | –
